This note sets out measurements from PubChem BioAssay AID463173 (ICCB-Longwood Screening Facility, Harvard Medical School, 2010).

The whole screen tested about 52,000 compounds, of which about 4,300 (8.3%) were called active. Rule as the data show it: active = survival mostly below about 52% (no sharp cut-off); inactive = mostly above about 56%. For the sample, actives were picked, then their nearest neighbours and some compounds at random.

This assay concerns DeltatarO mutant. Description: growth inhibition of S. aureus wild type versus tarO mutant, primary screen, teichoic acid synthesis inhibitors, RN4220, OD600 (AID 463173). The settings on record: OD600, 18 h, stronger effect = lower value, screened at 18.75 µg/mL (by protocol).
Regarding `O=C(O)CC(NC(=O)Cc1ccccc1)c1ccccc1` (stereo not drawn), the survival was 99% (inactive).

Regarding `COc1ccc(-c2cc(C(=O)Nc3c(Cl)cccc3Cl)no2)cc1OC`, the survival was 58% (inactive).

As to `CCOC(=O)c1ccc2c(c1)N(Cc1cc(C)ccc1C)C(=O)c1ccccc1S2(=O)=O`, the survival is 85% (inactive).

For the compound `Cc1ccc(C(=O)N(Cc2ccc(N(C)C)cc2)Cc2ccco2)cc1`, the survival was 73% (inactive).

Turning to `O=C(CSc1cn(CCNC(=O)c2ccccc2F)c2ccccc12)Nc1ccccc1F`, the survival is 80% (inactive).

Turning to `CC(C)c1ccc(NC(=O)CS(=O)(=O)c2cccc3nsnc23)cc1`, the survival was 78% (inactive).

`CCc1ccc(OCC(=O)Nc2c(C(=O)c3ccc(Br)cc3)oc3ccccc23)cc1`: the survival was 85% (inactive).

As for `COc1ccc(NC(=O)C2CCCN(c3cnccn3)C2)c(OC)c1` (stereo not drawn), the survival was 107% (inactive).

As for `Cc1ccc(CNC(=O)c2ccc(CSCc3cccc(C)c3)o2)cc1`, the survival is 93% (inactive).

For the compound `COc1cc(CNC(=O)C2CCCCN2S(=O)(=O)c2ccc(F)cc2)cc(OC)c1OC` (stereo not drawn), the survival was 83% (inactive).

Consider `CCC(C(=O)NCc1ccccc1)n1nc(C)c2sc3ccccc3c2c1=O` (stereo not drawn), for which the survival is 70% (inactive).

On to `O=C(CSc1ncn[nH]1)N1CCOCC1`, for which the survival was 73% (inactive).

Consider `Cc1cc2nc(N(Cc3cccnc3)C(=O)c3ccc(Cl)s3)sc2cc1C`, for which the survival was 32% (active).

Consider `CCOC(=O)c1ccc(N2C(=O)c3[nH]nc(-c4ccc(C)cc4)c3C2c2cccc(F)c2)cc1` (stereo not drawn), for which the survival was 117% (inactive).

Regarding `O=C1CC(c2nc3ccccc3[nH]2)CN1c1cccc(Cl)c1` (stereo not drawn), the survival is 81% (inactive).

For `Cc1ccc(-n2c(=O)c3c(c4cc(C)ccc4n3C)n(CC(=O)Nc3cc(C)cc(C)c3)c2=O)cc1`, the survival was 105% (inactive).

`Cn1cc(S(=O)(=O)c2ccc(Cl)cc2)c(=O)c2cc(F)c(N3CCCC3)cc21`: the survival is 73% (inactive).

Turning to `Cc1sc2ncn(CC(=O)Nc3ccc(C(C)C)cc3)c(=O)c2c1S(=O)(=O)N1CCN(c2ncccn2)CC1`, the survival is 59% (inactive).

`O=C(Nc1c(C(=O)N2CCN(c3ccc(F)cc3)CC2)oc2ccccc12)c1c(F)cccc1F`: the survival was 95% (inactive).

On to `Cc1nn2c(=O)cc(COC(=O)c3cccs3)nc2s1`, for which the survival is 89% (inactive).

For the compound `O=C(NC1CCN(C(=O)NC2CCCCC2)CC1)c1ccc(F)cc1`, the survival is 85% (inactive).

Regarding `CC(C)c1ccc(CNc2n[nH]c(-c3ccco3)n2)cc1`, the survival was 80% (inactive).

`N#CC1=C(N)SC(N)=C(C#N)C1c1ccc(O)cc1`: the survival is 82% (inactive).

With `CC(C)(C)C(=O)Nc1cc(-c2cccc(Br)c2)nn1-c1ccccc1`, the survival was 81% (inactive).

As to `CN(C)S(=O)(=O)c1ccc2c(c1)N(CC(=O)N1CCN(c3ccccc3F)CC1)CCS2`, the survival is 119% (inactive).

With `CCC(Oc1ccccc1)C(=O)Nc1ccc2oc(-c3ccc(OC)cc3)nc2c1` (stereo not drawn), the survival is 111% (inactive).

Take `Nc1nc(-c2ccco2)nn1C(=O)c1ccc(Cl)cc1Cl`: the survival was 91% (inactive).

As for `O=C(OCCN1CCOCC1)c1ccccc1`, the survival is 88% (inactive).

As to `CCc1ccc2nc(N3CCN(C(=O)c4ccco4)CC3)sc2c1`, the survival was 86% (inactive).

With `O=C(C1CCN(c2ncnc3c2nc2n3CCCCC2)CC1)N1CCN(c2ccc(Cl)cc2)CC1`, the survival is 81% (inactive).

For the compound `CCc1ccccc1N(C)C(=O)c1cn(CC(C)C)c(=O)c2cc(OC)c(OC)cc12`, the survival was 73% (inactive).

Turning to `CCC1=Nc2cc(C(=O)NC3CCCC3)ccc2Sc2ccc(Br)cc21`, the survival was 44% (active).

As for `Cc1cccc(-c2nc3c4ccccc4nc(NCCc4ccccc4)n3n2)c1`, the survival is 7% (active).

As to `O=C(Nc1cc2c(cc1C(=O)c1ccccc1Cl)OCCO2)c1ccc(Br)cc1`, the survival was 66% (inactive).

Take `CCC1Oc2ccc(C)cc2N(CC(=O)NCc2ccc(OC)cc2)C1=O` (stereo not drawn): the survival is 39% (active).

As for `Cc1ccccc1C(=O)N1CCC(c2nc3ccccc3s2)CC1`, the survival is 75% (inactive).

In the case of `Cc1ccc(C)c2sc(NC(=O)c3ccc(S(=O)(=O)N4CCCC4)cc3)nc12`, the survival is 25% (active).

Turning to `Cc1ccc(NC(=O)CSc2nc3ccccc3c(=O)n2CCC(=O)NC2CCCCC2)cc1C`, the survival was 86% (inactive).

`Cc1nc(C)c(CCNS(=O)(=O)c2ccc(C)c(C)c2)s1`: the survival is 97% (inactive).

With `CCOC(=O)c1ccc(NC(=O)CCc2c(C)nc3c(c(C)nn3C(C)(C)C)c2C)cc1`, the survival was 55% (active).

Consider `CN(CC(=O)Nc1ccc(F)cc1F)S(=O)(=O)c1cccc2nsnc12`, for which the survival is 92% (inactive).

As for `Cc1ccc(-c2nnc(Nc3ccc(O)cc3)c3ccccc23)cc1S(=O)(=O)N1CCOCC1`, the survival was 65% (inactive).

As to `CCCCN(CCCNC(=O)c1cc(Nc2ccc(OC)cc2OC)nc2ccccc12)Cc1ccccc1`, the survival is 99% (inactive).

On to `Cc1cc2c(cc1S(=O)(=O)NCc1ccccc1)OCC(=O)N2`, for which the survival is 91% (inactive).

Take `CCOc1ccc(CCNC(=O)C2CC(=O)N(CCc3ccc(OC)c(OC)c3)C2)cc1OCC` (stereo not drawn): the survival was 91% (inactive).

`COc1ccc(N(C(=O)COc2c(C)cccc2C)S(=O)(=O)c2ccc(Cl)cc2)cc1`: the survival is 73% (inactive).

Take `O=C(O)CCC(=O)NCc1ccccn1`: the survival is 82% (inactive).

For the compound `Cn1c(C(=O)NCCc2ccccc2)cc2c(=O)n3ccccc3nc21`, the survival is 48% (active).

As for `Cc1ccc(-c2nc3cc(C(C)C)ccc3o2)cc1NC(=O)c1cc2ccccc2o1`, the survival is 19% (active).

Turning to `CCC(Cn1nnc2ccccc2c1=O)NC(=O)Nc1ccc(C)cc1` (stereo not drawn), the survival is 55% (inactive).

`COc1ccccc1C(=O)Nc1ccc2nc(N3CCC(C)CC3)cc(C)c2c1`: the survival is 3% (active).

As for `CCc1ccccc1N1CC(c2nc3ccccc3n2CCOc2ccc(Cl)c(C)c2)CC1=O` (stereo not drawn), the survival is 3% (active).

Regarding `Cc1c(-c2cccc(NC(=O)Nc3ccccc3)c2)nc2ncccn12`, the survival is 76% (inactive).

As to `COc1cc(NC(=O)C2CCN(S(=O)(=O)c3c(C)noc3/C=C/c3c(C)cc(C)cc3C)CC2)cc(OC)c1`, the survival was 78% (inactive).

With `Cc1ccc(Cl)cc1NC(=O)C(C)n1nnc2sc3c(c2c1=O)CCCC3` (stereo not drawn), the survival is 69% (inactive).

On to `Cc1ccc(Cl)cc1-n1nnc(-c2nsc(NC(=O)c3ccccc3Cl)n2)c1C`, for which the survival was 6% (active).

Turning to `COc1ccc(Nc2ncc(C(=O)Nc3ccc(F)cc3F)c3ccccc23)cc1`, the survival was 35% (active).

As to `Cc1ccc(S(=O)(=O)c2nc(-c3ccco3)oc2SCC(C)C)cc1`, the survival was 48% (active).

With `COC(=O)c1ccccc1NC(=O)CSc1nc(-c2ccccc2)cc(C(F)(F)F)n1`, the survival is 25% (active).

Consider `CC(=O)c1ccc(NC(=O)C2CCCN(S(=O)(=O)c3ccc4c(c3)CCCN4C(C)=O)C2)cc1` (stereo not drawn), for which the survival is 93% (inactive).

With `COc1ccc(-c2cc(C(F)(F)F)nc(SCCC(=O)N3CCN(C)CC3)n2)cc1`, the survival is 114% (inactive).

On to `CCOC(=O)CC(=O)CSc1nc2ccccc2c(=O)n1CCc1ccccc1`, for which the survival is 84% (inactive).

With `CCCc1cc(=O)oc2cc(C)c3c(-c4ccccc4)c(C)oc3c12`, the survival was -10% (active).

`Nc1nonc1-c1nc2ccccc2n1CCn1c(-c2nonc2N)nc2ccccc21`: the survival was 82% (inactive).

As to `Cc1ccc(S(=O)(=O)CC(=O)Nc2sc3c(c2C#N)CCCCC3)cc1`, the survival was 72% (inactive).

As to `Cc1ccc(-n2ncc(C(=O)NCc3ccc4c(c3)OCO4)c2C2CCN(C(=O)OC(C)(C)C)CC2)c(C)c1`, the survival is 92% (inactive).

For `COC(=O)c1sc(NC(=O)/C=C/c2ccc(OC)c(OC)c2)c(C(=O)OC)c1C`, the survival is 37% (active).

Regarding `CN(C)c1ccc(/C=C/c2noc(-c3ccccc3O)n2)cc1`, the survival is 86% (inactive).

Regarding `COC(=O)CC1Oc2ccccc2-n2cc(-c3ccc(C)cc3)nc21` (stereo not drawn), the survival is 64% (inactive).

Turning to `O=S(=O)(Nc1ccc(O)c(Sc2nc3ccccc3s2)c1)c1cc(Cl)ccc1Cl`, the survival was -8% (active).

`CCN(c1ccc(OC)cc1)S(=O)(=O)c1nnc(NC(=O)COc2ccc(F)cc2)s1`: the survival is 70% (inactive).

Take `CCN(CC)S(=O)(=O)c1ccc2c(c1)N(CC(=O)NCCCN1CCN(c3ccccc3F)CC1)C(=O)CO2`: the survival is 77% (inactive).

Regarding `Cc1ccc(-c2nc(NC(=O)CSc3cc(C)c4ccccc4n3)ns2)cc1`, the survival is 65% (inactive).

As to `O=C(Nc1ccccc1C(F)(F)F)c1cc(-c2ccc3c(c2)OCCO3)on1`, the survival was 117% (inactive).

For `Cc1cccc(N2CCN(C(=O)Nc3cn(CC(C)C)c(=O)c4ccccc34)CC2)c1C`, the survival is 69% (inactive).

With `Cc1cc2c(n1-c1ccc(C(=O)NCc3cccc(Br)c3)cc1)CCC(C)C2` (stereo not drawn), the survival is 125% (inactive).

On to `CC(=O)Nc1ccc(NC(=O)c2c(C)nn(-c3ccccc3)c2-n2cccc2)cc1`, for which the survival is 84% (inactive).

Regarding `Cc1ccc(Cl)cc1NC(=O)Cn1c(=O)n(CCC(=O)N2CCc3ccccc3C2)c(=O)c2ccccc21`, the survival was 102% (inactive).

With `CC(C)Oc1ccc(CNC(=O)c2cc3cccc4c3n2CC(C)S4)cc1` (stereo not drawn), the survival is 91% (inactive).

`CCC(Cn1nnc2ccccc2c1=O)NC(=O)Nc1ccc(C)c(C)c1` (stereo not drawn): the survival was 45% (inactive).

Consider `CCN(C(=O)Cn1c(=O)n(CCCS(=O)(=O)C2CCCCC2)c(=O)c2ccccc21)c1cccc(C)c1`, for which the survival was 87% (inactive).

Turning to `COc1cccc2[nH]c(C(=O)NCc3ccc4c(c3)CCN4C(=O)c3ccc(F)cc3)cc12`, the survival was 84% (inactive).

For the compound `CN(C(=O)c1cc(-c2ccccc2O)on1)c1ccccc1`, the survival is 40% (active).

For `CCCn1c(=O)c2sccc2n2c(CCCC(=O)Nc3ccc(Oc4ccccc4)cc3)nnc12`, the survival was 88% (inactive).

On to `COc1ccccc1Nc1c2c(nc3ccc(NC(=O)c4cccc(F)c4)cc13)CCCC2`, for which the survival was 70% (inactive).

As for `O=S1(=O)c2cccc3cccc(c23)N1Cc1ccccc1F`, the survival is 81% (inactive).

Regarding `COc1ccc(C(=O)Nc2nc(-c3nnn(-c4cc(OC)ccc4OC)c3C)ns2)cc1`, the survival is 109% (inactive).

On to `O=C(NCc1cccc(Cl)c1)c1ccc2c(Cl)c3c(nc2c1)CCCC3`, for which the survival was 48% (inactive).
